Test [1] deals with Cellular tumor antigen p53 (Homo sapiens) (UniProt P04637). The test is described as follows: Primary qHTS for small molecule compounds that upregulate eGFP-tagged delta133p53alpha (in N-terminal) cells. (AID 2060322). Further: nearly all actives have a fitted effect of over 75% in size.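 On activation: series mostly up to about 56 µM; 0% = DMSO vehicle and 100% = reference activator.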 Conditions: NCI-H358 eGFP-delta133p53alpha fluorescence, 24 h; activation: hits give high values. The gist of the method:
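NCI-H358 cells pre-induced 24 h with 10 ng/ml doxycycline to express N-terminal eGFP-delta133p53alpha, then dosed 24 h at 37C without doxycycline; fixed, Hoechst-stained, GFP intensity by laser scanning cytometry, normalized to DMSO (0%) and 57.5 uM 5-azacytidine (100%).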
In general terms: qHTS replaces the single test concentration by a dilution series.

The nature of test [2]: BET inhibitor-based combinations targeting novel dependencies in MECOM-rearranged (r) AML: SET-2 cell line (AID 2202231). Further: nearly all actives have a fitted effect of over 35% in size.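 On viability: plate controls were DMSO treated cells for no effect and wells without cells for full effect.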 The following applies: SET-2 AML cells viability, CellTiter-Glo luminescence, 48 h; viability: hits give low values, concentration not given here. The gist of the method: (§1)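 Here, 11-point titrations of each agent were applied to 500 seeded cells and incubated 48 hr; CellTiter-Glo signal, scaled against DMSO and empty wells, was integrated as AUC, then Z-scored within the individual line.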
(In general: In ATP-based viability assays light output follows the ATP content of the culture.)

Test [3] can be described thus: BET inhibitor-based combinations targeting novel dependencies in MECOM-rearranged (r) AML: OCI-AML3 cell line (AID 2202232). Further: nearly all actives have a fitted effect of over 35% in size.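 On viability (% of control): series mostly up to about 46 µM; plate controls were DMSO vehicle wells for no effect and wells without cells for full effect.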 Conditions: Potency: OCI-AML3 viability. The gist of the method:
as §1

The nature of test [4]: BET inhibitor-based combinations targeting novel dependencies in MECOM-rearranged (r) AML: MV-4-11 cell line (AID 2202233). Further: nearly all actives have a fitted effect of over 45% in size. The gist of the method: (§2)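 Normalized to DMSO and empty-well controls, the luminescence data from CellTiter-Glo after 48 hr drug exposure were fitted across 11 concentrations. Reported metrics are area under the dose-response curve and its Z-transformed form.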

Test [5] can be described thus: BET inhibitor-based combinations targeting novel dependencies in MECOM-rearranged (r) AML: HNT-34 cell line (AID 2202234). Further: nearly all actives have a fitted effect of over 35% in size.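 On viability (% of control): plate controls were vehicle wells for no effect and cell-free wells for full effect.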 The gist of the method: as §2
Test [6] in a line: BET inhibitor-based combinations targeting novel dependencies in MECOM-rearranged (r) AML: UCSD-AML1 cell line (AID 2202235). Further: nearly all actives have a fitted effect of over 40% in size.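 On viability (% of control): series mostly up to about 46 µM; plate controls were DMSO vehicle wells for no effect and blank wells for full effect.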 The gist of the method: as §2
Test [7] in a line: BET inhibitor-based combinations targeting novel dependencies in MECOM-rearranged (r) AML: AML-191 cell line (AID 2202236; further: nearly all actives have a fitted effect of over 35% in size;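 on viability (% of control): plate controls were vehicle wells for no effect and wells without cells for full effect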). The gist of the method:
as §1

Test [8] is described as follows: BET inhibitor-based combinations targeting novel dependencies in MECOM-rearranged (r) AML: AML-194 cell line (AID 2202237; further: nearly all actives have a fitted effect of over 40% in size;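 on viability (% of control): plate controls were vehicle wells for no effect and wells without cells for full effect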). The gist of the method:
as §1

Several values for one entry are separate records, joined by “and”; a condition that tells them apart may be missing. Equal values may be shown once. Results filed as inconclusive are left out. Unmarked numbers belong to inactive results. Activity calls are given as the source filed them. The call rests on the fitted dose curve; in most records, active means well fitted curve in the direction sought with a large enough effect; inconclusive means small, poorly fitted or top-dose-only effect, or another doubt; inactive means no such curve, though single readings can be large; an effect the other way counts as inactive or inconclusive. Residues, ends and D or L forms follow the SMILES beside them. *: point of attachment. Cbz = O=C(OCc1ccccc1)*

Data on 20 compounds can be found in PubChem BioAssay (NCATS).
Potency means the concentration at half of the fitted maximal effect.

Sequence of Cellular tumor antigen p53 (Homo sapiens) (P04637 whole entry, looked up): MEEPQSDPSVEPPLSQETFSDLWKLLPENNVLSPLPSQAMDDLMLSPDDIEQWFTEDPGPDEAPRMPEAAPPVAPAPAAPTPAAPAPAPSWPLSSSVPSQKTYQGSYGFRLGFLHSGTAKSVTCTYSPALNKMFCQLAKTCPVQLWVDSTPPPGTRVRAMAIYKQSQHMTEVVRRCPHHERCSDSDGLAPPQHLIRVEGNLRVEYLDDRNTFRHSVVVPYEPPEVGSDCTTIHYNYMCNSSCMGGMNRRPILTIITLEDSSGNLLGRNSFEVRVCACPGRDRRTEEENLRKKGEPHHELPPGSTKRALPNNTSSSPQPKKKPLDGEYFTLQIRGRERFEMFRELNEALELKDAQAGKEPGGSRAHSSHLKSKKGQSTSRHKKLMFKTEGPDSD

Regarding `O=C(O)C(=O)Nc1cccc(-c2nn[nH]n2)c1`, the activation in test [1] was -3.95%. In test [2], the viability was 121%. Moreover, the Potency entry in test [3], in test [4], in test [5], in test [6], in test [7] and in test [8] was “inactive” each time.

As for `CC(C)C[C@@H](C=O)NC(=O)[C@H](CC(C)C)NC(=O)[C@H](CC(C)C)NC(=O)OCc1ccccc1` (Cbz-Leu-Leu-Leu-aldehyde), the Potency in test [1] is 2.73 µM (active); in test [2] it was 1.48 µM (active); in test [3], 1.86 µM (active); in test [4], 2.35 µM (active); in test [5], 2.35 µM (active); in test [6] it was 2.95 µM (active). In addition, the Potency in test [7] was 2.35 µM (active); in test [8], 2.63 µM (active).

`Cc1ccc(C(=O)c2cc(O)c(O)c([N+](=O)[O-])c2)cc1`: the activation in test [1] was 1.67% and 0.973%. The viability in test [2] is 104%. Further, the Potency entry in test [3], in test [4], in test [5], in test [6] and in test [8] was “inactive” throughout.

`O=C(O)c1cc(O)c2c(c1)C(=O)c1cccc(O)c1C2=O`: the activation in test [1] was -15.1%. The viability in test [2] is 115%. Moreover, in test [3], the Potency is 5.9 µM (active). Moreover, the Potency entry in test [4], in test [5], in test [6], in test [7] and in test [8] was “inactive” throughout.

For the compound `CCOC(=O)[C@H](CCc1ccccc1)N[C@@H](C)C(=O)N1CCC[C@H]1C(=O)O`, the activation in test [1] was 0%. Moreover, the viability in test [2] was 92.2%. The Potency entry in test [3], in test [4], in test [5], in test [6], in test [7] and in test [8] was “inactive” in each case.

In the case of `CS(=O)(=O)OCCCCOS(C)(=O)=O`, the activation in test [1] was -9.57%. The viability in test [2] was 114%. Besides, the Potency result in test [3], in test [4], in test [5], in test [7] and in test [8] was “inactive” in each case.

As for `O=c1[nH]c(=O)n(C2CCCO2)cc1F` (configuration not stated), the activation in test [1] is -1.88%. Further, the viability in test [2] was 111%. In addition, the Potency result in test [3], in test [5], in test [6] and in test [8] was “inactive” each time. In addition, the Potency in test [4] was 20.9 µM (active).

On to `Cc1cccc(-c2[nH]c(C(C)(C)C)nc2-c2ccc3c(c2)OCO3)n1`, for which the activation in test [1] was -10.9%. Further, the Potency is 16.6 µM (active) in test [2]; 3.72 µM (active) in test [3]; 2.95 µM (active) in test [4]; 6.61 µM (active) in test [5]; 6.61 µM (active) in test [7]; 6.61 µM (active) in test [8].

As to `Cc1cnc(Nc2ccc(N3CCN(C)CC3)cc2)nc1Nc1cccc(S(=O)(=O)NC(C)(C)C)c1`, in test [1], the activation is 28.8%. Besides, the Potency in test [2] was 2.63 µM (active); in test [3], 5.25 µM (active); in test [4], 0.662 µM (active); in test [5], 0.833 µM (active); in test [6] it was 1.86 µM (active); in test [8] it was 2.95 µM (active).

Take `COc1cc(NC(=O)c2ccc(-c3ccc(Cl)cc3)o2)cc(OC)c1`: the activation in test [1] is 1.2%. Also, the viability in test [2] is 110%. For the same compound, the Potency entry in test [3], in test [4], in test [5], in test [7] and in test [8] was “inactive” each time.

As to `Cc1cc(C2CCCCC2)n(O)c(=O)c1`, the activation in test [1] was 25.4%. The Potency is 18.6 µM (active) in test [2]; 10.5 µM (active) in test [3]; 4.17 µM (active) in test [4]; 10.5 µM (active) in test [5]; 11.8 µM (active) in test [7]; 10.5 µM (active) in test [8].

Regarding `O=C(O)C(O)Cc1ccc(O)c(O)c1` (configuration not stated), the activation in test [1] is -12.6%. The viability in test [2] is 99.8%. For the same compound, the Potency result in test [3], in test [4], in test [5], in test [6], in test [7] and in test [8] was “inactive” in each case.

In the case of `CCCc1cc(C(N)=S)ccn1`, in test [1], the activation was -10.9% and -12.4%. Further, the viability in test [2] is 112%. Also, the Potency result in test [3], in test [4], in test [5], in test [7] and in test [8] was “inactive” throughout.

As for `Cc1cc(=O)oc2cc(O)ccc12`, in test [1], the activation is -17.5% and -1.39%. In addition, in test [2], the viability was 111%. In addition, the Potency result in test [3], in test [4], in test [5], in test [6], in test [7] and in test [8] was “inactive” each time.

Consider `CC(C)C[C@H](NC(=O)[C@H](CCc1ccccc1)NC(=O)CN1CCOCC1)C(=O)N[C@@H](Cc1ccccc1)C(=O)N[C@@H](CC(C)C)C(=O)[C@@]1(C)CO1`, for which the Potency in test [1] was 110 nM (active) and 273 nM (active); in test [2], 0.0833 µM (active); in test [3], 0.0209 µM (active); in test [4], 0.0209 µM (active); in test [5], 0.0235 µM (active); in test [6], 0.0417 µM (active). For the same compound, the Potency in test [8] was 0.0525 µM (active).

For the compound `Cn1cc(C2=C(c3c4n(c5ccccc35)CCC(CN)C4)C(=O)NC2=O)c2ccccc21` (configuration not stated), the Potency is 27.3 µM (active) in test [1], 4.81 µM (active) in test [4] and 5.39 µM (active) in test [5]. For the same compound, in test [2], the viability is 103%. Besides, the viability (% of control) in test [3] is 88.4% [at 8.46 µM]; in test [6] it was 97.4% [at 8.46 µM]; in test [8] it was 98.9% [at 8.46 µM].

For the compound `O=C(NCCS(=O)(=O)c1ccc(C(F)(F)F)cn1)c1ccc(Cl)cc1`, the activation in test [1] is 6.23%. Also, the viability in test [2] was 108%. The Potency result in test [3], in test [4], in test [5], in test [7] and in test [8] was “inactive” throughout.

On to `CNC(=O)c1cc(Oc2ccc(NC(=O)Nc3cc(C(C)(C)C)nn3-c3ccc4ncccc4c3)c(F)c2)ccn1`, for which the Potency in test [1] was 5.36 µM (active); in test [2], 18.6 µM (active); in test [3] it was 23.5 µM (active); in test [4], 0.0468 µM (active); in test [5], 0.148 µM (active); in test [7], 20.9 µM (active). For the same compound, the Potency in test [8] is 20.9 µM (active).

`CS(=O)(=O)Oc1ccc2c(NC(N)=O)c(C(=O)c3ccc(Cl)cc3Cl)oc2c1`: the activation in test [1] was -14%. In addition, the viability in test [2] is 97.1%. Further, the Potency entry in test [3], in test [4], in test [5], in test [6], in test [7] and in test [8] was “inactive” in each case.

Regarding `O=c1[nH]nc(Sc2ncc([N+](=O)[O-])s2)n1-c1ccc2c(c1)OCCO2`, the activation in test [1] was -12.9%. For the same compound, the Potency in test [2] was 7.42 µM (active); in test [3] it was 2.95 µM (active); in test [4], 1.86 µM (active); in test [5] it was 3.32 µM (active); in test [6], 9.34 µM (active); in test [8] it was 7.42 µM (active).

The viability is a read-out of living cells in per cent, often relative to untreated cells.
